Compound activity deposited in PubChem by National Center for Advancing Translational Sciences (NCATS).
In the library only some 2.4% were active in any assay of this set; here they are far more common.
Pol kappa inh-1: qHTS for Inhibitors of Polymerase Kappa | DNA polymerase kappa (Homo sapiens), Q9UBT6 | purified Pol kappa, fluorescent DNA synthesis assay, 10 min | Potency, µM (titrated, usually from 107 µM), usual class: inhibitors | actives 0.53% (n = 400,000)
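Kinetic fluorescence readout at 0 and 10 min followed reaction start with substrate at 50 nM final. Beforehand, enzyme (10 nM Pol kappa) stood 15 min with compound at room temperature; buffer-only wells were negative controls.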
Pol iota inh: qHTS for Inhibitors of Polymerase Iota. DNA polymerase iota (Homo sapiens), Q9UNA4. Pol iota fluorescent replication assay, 10 min. Potency, µM (series often up to 115 µM), hits mostly inhibitors. actives 1% (n = 390,000)
Target sequence (Q9UNA4 whole entry, looked up): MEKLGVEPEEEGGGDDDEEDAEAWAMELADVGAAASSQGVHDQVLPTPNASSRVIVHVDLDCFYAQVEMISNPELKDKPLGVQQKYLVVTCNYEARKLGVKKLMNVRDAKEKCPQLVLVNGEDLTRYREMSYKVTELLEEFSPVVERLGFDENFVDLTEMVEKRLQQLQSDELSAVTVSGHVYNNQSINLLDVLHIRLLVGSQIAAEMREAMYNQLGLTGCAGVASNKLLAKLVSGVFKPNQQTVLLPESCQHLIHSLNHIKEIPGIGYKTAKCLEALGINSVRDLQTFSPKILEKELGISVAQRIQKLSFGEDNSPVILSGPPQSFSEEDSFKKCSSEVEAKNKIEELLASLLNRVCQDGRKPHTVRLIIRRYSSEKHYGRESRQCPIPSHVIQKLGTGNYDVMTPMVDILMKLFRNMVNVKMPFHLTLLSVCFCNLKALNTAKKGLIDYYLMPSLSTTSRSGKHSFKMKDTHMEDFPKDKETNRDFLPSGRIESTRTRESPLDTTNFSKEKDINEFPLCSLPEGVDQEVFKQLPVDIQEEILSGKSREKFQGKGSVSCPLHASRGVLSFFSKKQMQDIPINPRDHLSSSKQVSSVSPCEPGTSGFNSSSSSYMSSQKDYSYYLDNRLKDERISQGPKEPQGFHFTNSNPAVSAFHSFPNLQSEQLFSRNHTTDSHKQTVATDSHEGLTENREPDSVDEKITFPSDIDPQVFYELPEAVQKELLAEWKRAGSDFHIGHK
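Fluorescent replication assay read twice, at 0 min and 10 min after adding 50 nM (final) substrate. Enzyme (10 nM) and compounds were first incubated 15 min at room temperature; enzyme-free buffer wells were negative controls.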
Pol beta inh: qHTS Assay for Inhibitors of DNA Polymerase Beta; Pol beta primer extension/strand displacement, fluorescence kinetic; Potency, µM (top dose mostly 114 µM), usual class: inhibitors; actives 1.3% (n = 340,000)
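Pol beta (10 nM) and compounds were preincubated 15 min at room temperature, then 50 nM substrate (final) started primer extension/strand displacement. Reads were taken at 0 and 10 min; concentration-response data were fitted to a four-parameter Hill equation.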
Pol eta inh-1: qHTS for Inhibitors of Polymerase Eta; actives 1.2% (n = 390,000); Potency, µM (series often up to 114 µM), actives largely listed as inhibitors; recombinant Pol eta, fluorescent DNA replication assay; DNA polymerase eta (Homo sapiens), Q9Y253; AID 588591, 2011
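Pol eta (10 nM) was preincubated with compounds for 15 min at room temperature, after which fluorescent replication substrate (50 nM final) was added to start the reaction. Fluorescence was read kinetically at 0 and 10 min.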
FEN1 inh-1: qHTS Assay for the Inhibitors of Human Flap endonuclease 1 (FEN1). P39748. Recombinant FEN1 flap cleavage, fluorescence, 15 min. Potency, µM (highest dose often 114 µM), hits mostly inhibitors. actives 0.35% (n = 390,000); further: nearly all actives have a fitted effect of over 65% in size
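Concentration–response screening of FEN1 (10 nM): 15 min compound preincubation at room temperature, reaction started with 50 nM substrate and read at 0 and 15 min. Corrected, normalized data were fitted by a four-parameter Hill equation.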
WRN inhibitor: qHTS for Inhibitors of WRN Helicase; Bifunctional 3'-5' exonuclease/ATP-dependent helicase WRN (Homo sapiens), Q14191; WRN helicase unwinding, fluorescent forked duplex, kinetic; Potency, µM (highest dose often 114 µM), hits mostly inhibitors; actives 0.46% (n = 360,000); AID 651768, 2012; further: nearly all actives have a fitted effect of over 55% in size
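Enzyme (20 nM final) and test compound sit together 15 min at room temperature before substrate addition. Substrate is a single-forked duplex oligonucleotide (100 nM) labelled with fluorophore and quencher, with 2 mM ATP; helicase unwinding raises red fluorescence, read kinetically.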
TbPGK inh: qHTS for inhibitors of Phosphogylcerate Kinase: Hit Validation Screen; TbPGK coupled GAPDH assay, Kinase-Glo luminescence; shares compounds with Pol kappa inh-1; Potency, µM (series often up to 57.5 µM), most hits filed as inhibitors; actives 79% (n = 500); AID 686980, 2013; further: nearly all actives have a fitted effect of over 65% in size
POLI cherry-pick: qHTS for Inhibitors of Polymerase Iota: Confirmatory Assay for Cherry-picked Compounds | shares compounds with Pol kappa inh-1 | Pol iota primer extension, TAMRA/BHQ fluorescence | Potency, µM, hits mostly inhibitors | actives 77% (n = 1,500)
Pol kappa inh-2: qHTS for Inhibitors of Polymerase Kappa: Confirmatory Assay for Cherry-picked Compounds; purified Pol-kappa, fluorescent strand-displacement substrate; Potency, µM, usual class: inhibitors; actives 76% (n = 920); shares compounds with Pol eta inh-1
Pol eta inh-2: qHTS for Inhibitors of Polymerase Eta: Confirmatory Assay for Cherry-picked Compounds | actives 64% (n = 2,600) | AID 720502, 2013 | Potency, µM, usual class: inhibitors | Pol eta primer extension, TAMRA/BHQ fluorescence, 10 min | shares compounds with Pol eta inh-1
FEN1 inh-2: qHTS Assay for the Inhibitors of FEN1: Confirmatory Assay for Cherry-picked Compounds; shares compounds with FEN1 inh-1; FEN1 flap cleavage, TAMRA/BHQ2 fluorogenic DNA substrate; Potency, µM, hits mostly inhibitors; actives 79% (n = 880); further: nearly all actives have a fitted effect of over 60% in size
Each line names hits and unclear results; the compound was inactive in the other large screens (follow-up assays come after a bar, where shown). The call rests on the fitted dose curve; in most records, active means well fitted curve in the direction sought with a large enough effect; inconclusive means small, poorly fitted or top-dose-only effect, or another doubt; inactive means no such curve, though single readings can be large; an effect the other way counts as inactive or inconclusive.

CCOC(=O)c1ccc(NC(=O)CC2Nc3cc(C)c(C)cc3NC2=O)cc1 (centres undefined)	Pol beta inh inconclusive (no result: WRN inhibitor)
O=C(CCCN1C(=O)/C(=C\c2ccccc2)SC1=S)Nc1cccc(C(=O)O)c1	Pol iota inh inconclusive
CCOC(=O)C1(Cc2cccc(F)c2)CCN(C(=O)C2CCOCC2)CC1	none
O=C(NCc1nc2ccccc2[nH]1)c1ccc(S(=O)(=O)N2CCOCC2)cc1	none | TbPGK inh inactive
O=S(=O)(c1ccccc1)N1CCC2(CCCN(c3ccccn3)C2)CC1	none (no result: Pol iota inh, Pol beta inh, Pol eta inh-1, FEN1 inh-1, WRN inhibitor)
N=C1/C(=C/c2ccc(-c3cccc(C(=O)O)c3)o2)C(=O)N=C2SC(CC(=O)N3CCOCC3)=NN12	Pol kappa inh-1 inconclusive, Pol iota inh 3.5µM, Pol beta inh inconclusive, Pol eta inh-1 3.5µM, FEN1 inh-1 35µM, WRN inhibitor 22µM | POLI cherry-pick 17 | Pol eta inh-2 4.8 | FEN1 inh-2 67
COc1ccccc1/C=C/c1cnccn1	none (no result: Pol beta inh, Pol eta inh-1, WRN inhibitor)
NS(=O)(=O)c1ccc(CCNC(=O)COC(=O)c2ccc([N+](=O)[O-])o2)cc1	Pol iota inh 35µM, Pol eta inh-1 inconclusive, FEN1 inh-1 inconclusive (no result: Pol beta inh) | POLI cherry-pick 84 | Pol eta inh-2 inconclusive | FEN1 inh-2 11
Cc1ccc(CN2C(=O)N/C(=C\c3ccc(-c4ccc(C(=O)O)cc4C)o3)C2=O)cc1	Pol kappa inh-1 79µM, Pol beta inh 20µM, Pol eta inh-1 18µM, FEN1 inh-1 45µM, WRN inhibitor inconclusive | POLI cherry-pick 21 | Pol eta inh-2 27 | FEN1 inh-2 76
C#CCN1C(=O)S/C(=C\c2ccc(-c3ccc(C(=O)O)cc3C)o2)C1=O	Pol kappa inh-1 18µM, Pol iota inh 8.9µM, Pol beta inh 16µM, Pol eta inh-1 7.1µM, FEN1 inh-1 inconclusive, WRN inhibitor inconclusive | POLI cherry-pick 15 | Pol eta inh-2 8.5 | FEN1 inh-2 inconclusive
Cc1ccc(C(=O)c2oc3ccccc3c2NC(=O)COc2ccccc2C)cc1	none (no result: WRN inhibitor)
CCNCc1ccccc1OCc1ccccc1	none
Cn1c(SCC(=O)Nc2ccccc2)nnc1-c1ccccc1	none (no result: WRN inhibitor)
COc1ccc(/C=C2/SC(=S)N(c3ccc(S(=O)(=O)Nc4nccs4)cc3)C2=O)cc1	Pol kappa inh-1 50µM, Pol iota inh 22µM, Pol eta inh-1 25µM, FEN1 inh-1 50µM, WRN inhibitor inconclusive | POLI cherry-pick inconclusive | Pol eta inh-2 67 | FEN1 inh-2 60
CCCCc1cc(=O)oc2c(CN3CCCC3)c(O)ccc12	none
CNc1c2cccc(C)c2nc2c(C(=O)NCCN(C)C)cccc12	Pol kappa inh-1 8.9µM, Pol iota inh 11µM, Pol eta inh-1 3.5µM, FEN1 inh-1 2.8µM (no result: Pol beta inh) | POLI cherry-pick 3 | Pol eta inh-2 38 | FEN1 inh-2 2.7
Cc1ccc(-n2cccc2/C=C2/C(=N)N3C(=NC2=O)SN=C3S(C)(=O)=O)cc1Cl	Pol kappa inh-1 inconclusive, Pol iota inh 22µM, Pol beta inh 28µM, Pol eta inh-1 14µM, FEN1 inh-1 inconclusive, WRN inhibitor inconclusive | POLI cherry-pick 84 | Pol eta inh-2 inconclusive | FEN1 inh-2 85
N=C1/C(=C\c2ccc(-c3cccc(C(=O)O)c3)o2)C(=O)N=C2SC=C(c3ccccc3)N12	Pol kappa inh-1 40µM, Pol iota inh 20µM, Pol beta inh 20µM, Pol eta inh-1 8.9µM, FEN1 inh-1 32µM, WRN inhibitor 40µM | POLI cherry-pick 30 | Pol eta inh-2 9.5 | FEN1 inh-2 67
O=c1c(O)cccc2cc(O)c(O)c(O)c12	Pol kappa inh-1 0.89µM, Pol iota inh inconclusive, Pol beta inh 0.16µM, FEN1 inh-1 inconclusive, WRN inhibitor 4µM | TbPGK inh 0.26µM | POLI cherry-pick 27 | Pol kappa inh-2 24 | Pol eta inh-2 19 | FEN1 inh-2 24
O=C(Cn1cnc2c(nnn2-c2ccccc2)c1=O)NCc1ccc(F)cc1	Pol iota inh inconclusive, Pol beta inh inconclusive
COc1cc(NC(=O)C2=CC(c3ccc(F)cc3)=NS(=O)(=O)N2C)cc(OC)c1OC	none (no result: WRN inhibitor)
COC(=O)c1ccccc1-c1c2ccc(=N)cc-2oc2cc(N)ccc12	Pol kappa inh-1 28µM, Pol iota inh 79µM, Pol eta inh-1 50µM, FEN1 inh-1 28µM, WRN inhibitor 4.7µM (no result: Pol beta inh) | POLI cherry-pick 24 | Pol kappa inh-2 47 | Pol eta inh-2 76 | FEN1 inh-2 67
O=C(O)c1ccc(-c2ccc(/C=c3/sc4nc5ccccc5n4c3=O)o2)cc1Cl	Pol kappa inh-1 10µM, Pol iota inh 3.2µM, Pol beta inh 4µM, Pol eta inh-1 1.6µM, FEN1 inh-1 13µM, WRN inhibitor inconclusive | TbPGK inh 12µM | POLI cherry-pick 15 | Pol kappa inh-2 3 | Pol eta inh-2 6 | FEN1 inh-2 inconclusive
COc1ccc2noc3c2c1C(=O)c1ccccc1-3	Pol kappa inh-1 inconclusive, Pol iota inh inconclusive, Pol eta inh-1 inconclusive, FEN1 inh-1 inconclusive, WRN inhibitor inconclusive (no result: Pol beta inh) | POLI cherry-pick inconclusive | FEN1 inh-2 inconclusive
